Source: PubChem BioAssay (NCI)
About 79,000 compounds went through this panel and 15% of them were active in at least one assay; those are over-represented in the sample as a whole. Cut-off read from the data, not from the text of the source: active = growth inhibition above about 70%; inactive = the rest. Where a SMILES comes first, the peptide text is derived from it. [ ]: non-standard residue; d: D form. The star is where a group is joined. ξ: configuration not given here. Cbz = O=C(OCc1ccccc1)*; ξNva = CCCC(N)C(=O)O

Columns and labels:
[1] = NCI Yeast Anticancer Drug Screen. Data for the rad50 strain (AID 155);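 note: 0% = growth of vehicle-only cultures of the same strain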; details: S. cerevisiae rad50 strain growth inhibition; at 50.0 µM; hits give high values
Method in brief: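 Genetically altered yeast (DNA repair pathway); compound treatment; growth inhibition vs vehicle ctrl.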

[2] = NCI Yeast Anticancer Drug Screen. Data for the mec2-1 strain (AID 157); details: S. cerevisiae mec2-1 strain, at 50.0 µM, hits give high values
Method in brief: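 Cells of the genetically defined mec2-1 yeast strain are incubated with test compound. Inhibition of growth is calculated against vehicle-treated controls.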

[3] = NCI Yeast Anticancer Drug Screen. Data for the sgs1 mgt1 strain (AID 161);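 note: 0% = growth of cultures given vehicle only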; details: S. cerevisiae sgs1 mgt1 strain, at 50.0 µM, hits give high values
Method in brief: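 Read-out: growth inhibition vs vehicle controls. Cells: mutant yeast strain deficient in DNA damage repair.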

[4] = NCI Yeast Anticancer Drug Screen. Data for the cln2 rad14 strain (AID 165);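 note: 0% = growth equal to vehicle treated cultures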; details: S. cerevisiae cln2 rad14 strain, at 50.0 µM, hits give high values
Method in brief: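 The screen exposed genetically defined yeast (cln2 rad14) to test compounds and scored growth inhibition relative to vehicle-treated controls.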

[5] = NCI Yeast Anticancer Drug Screen. Data for the bub3 strain (AID 167); details: S. cerevisiae bub3 mutant strain, at 50.0 µM, hits give high values
Method in brief: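 Yeast carrying a defined mutation is treated with each compound, and growth is compared with that of vehicle-exposed cells to give inhibition.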

[6] = NCI Yeast Anticancer Drug Screen. Data for the mlh1 rad18 strain (AID 175); details: S. cerevisiae mlh1 rad18 strain growth inhibition; at 50.0 µM; hits give high values
Method in brief: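 Compound-treated yeast growth, normalised to vehicle controls. Strain bears defined DNA repair mutations.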

Measured: growth inhibition

CC(=O)n1oc2ccc(Br)cc2c1=O
inactive: [1] -3.6% | [2] 1.2% | [3] -7.8% | [4] -5.4% | [5] 9.25% | [6] 9.75%

COc1cc(-c2cccs2)sc1-c1cccs1
inactive: [1] 10.4% | [2] -7.15% | [3] 31.4% | [4] 8.95% | [5] 19.6% | [6] 13.2%

CN1Cc2ccccc2[C@H]2C(c3ccccc3)=NN(c3ccccc3)[C@H]21
inactive: [1] 39.6% | [2] 26.9% | [3] 59.2% | [4] 9.6% | [5] 41.2% | [6] 37.2%

Cc1cc2c(c(S(=O)(=O)c3ccccc3[N+](=O)[O-])c1)NCCC2
inactive: [1] 2.95% | [2] -36% | [3] 3.3% | [4] -23.4% | [5] 14.8% | [6] -15.8%

CNC1C(O)C(OC2C(N)CC(N)C(OC3OC(CN)=CCC3N)C2O)OCC1(C)O (stereo unspecified)
inactive: [1] -17.3% | [2] -43.3% | [3] -34.1% | [4] -15.6% | [5] -25.8% | [6] -5.15%

CCOC(=O)C1C(c2ccccc2)ON(c2ccccc2)C1c1cccc([N+](=O)[O-])c1 (stereo unspecified)
inactive: [1] 22.2% | [2] 3.9% | [3] -4.05% | [4] -11.5% | [5] 3.3% | [6] 1.65%

CC(=O)Oc1cc(Cl)c(Cl)cc1Cl
inactive: [1] 19.9% | [2] 29.9% | [3] -5.65% | [4] -30.4% | [5] -16.4% | [6] -2.1%

CCCCSc1nc2ccc(N=Cc3ccccc3O)cc2s1
inactive: [1] -19.6% | [2] -11.2% | [3] -4.45% | [4] -17.7% | [5] -5.75% | [6] -22.4%

CS(=O)(=O)OCCn1cnc2nc(NC(=O)c3ccccc3)[nH]c(=O)c21
inactive: [1] -13.1% | [2] -20.6% | [3] -12.7% | [4] 0.55% | [5] -19.2% | [6] -24.6%

CC(=O)OC1CC2CC1C1CC=CC21 (stereo unspecified)
inactive: [1] 35.2% | [2] -2% | [3] -0.4% | [4] 34.1% | [5] 2.4% | [6] 14.4%

O=C(c1ccccc1)c1ccc(Cl)c(Cl)c1
inactive: [1] -5.3% | [2] -23.3% | [3] 2.05% | [4] -55.5% | [5] 6.65% | [6] -8.05%

CC(N=C(N)N)C(=O)O (stereo unspecified)
inactive: [1] -11.9% | [2] 9.1% | [3] 0.15% | [4] -12.5% | [5] 5.3% | [6] 14%

CC(C)CCNc1nc(N)[nH]c(=O)c1NC=O
inactive: [1] -16.7% | [2] 16.1% | [3] -0.55% | [4] 7.5% | [5] 2.7% | [6] -56.6%

Cc1cccc(C(=O)NNC(=O)c2ccc3ccccc3c2)c1
inactive: [1] -60.3% | [2] -49.7% | [3] -23.9% | [4] -3.6% | [5] -28.9% | [6] -33.2%

CC(=O)Nc1ccc(N)cc1N
inactive: [1] -1.3% | [2] -37.8% | [3] -17.9% | [4] 29.7% | [5] -6.35% | [6] 13.8%

O=C(O)C(=Cc1ccnc2ccccc12)C(=O)O
inactive: [1] 7.75% | [2] -13.7% | [3] -35.8% | [4] 15.7% | [5] -52.2% | [6] 3.5%

CC(/C=N/NC1=NCCCCN1)=N\NC1=NCCCCN1
inactive: [1] -4.95% | [2] -16% | [3] -15.6% | [4] 8.8% | [5] -10.6% | [6] -16.4%

CCCC(NC(=O)OCc1ccccc1)C(=O)NCC(=O)O (stereo unspecified) (Cbz-[ξNva]-Gly-OH)
inactive: [1] 24.6% | [2] 7.2% | [3] 6.05% | [4] 23.4% | [5] 8.7% | [6] 8.55%

CC1(C=O)C(=O)CCC2(C)C3CC(=O)OC3CCC12 (stereo unspecified)
inactive: [1] -35% | [2] -10.1% | [3] -10.8% | [4] -20.3% | [5] -17.7% | [6] -27.1%

COc1ccc(/C=C/c2ccc3ccccc3[n+]2C)cc1OC
inactive: [1] 32% | [2] 4.55% | [3] 32.6% | [4] 21.3% | [5] 0.7% | [6] 15.9%

CC(C)(C)c1cc(C(C)(C)C)c(P(C(O[Si](C)(C)C)=C(c2ccccc2)c2ccccc2)C(O[Si](C)(C)C)=C(c2ccccc2)c2ccccc2)c(C(C)(C)C)c1
inactive: [1] -14.7% | [2] -8.45% | [3] -3.7% | [4] 5.2% | [5] -5% | [6] 15.2%
